Screening results: PubChem, National Center for Advancing Translational Sciences (NCATS)
The entries come from a sample that favours hits as a whole.
Shiga toxin inh = Shiga toxin inhibition. Vero cells, Shiga toxin protein synthesis inhibition reporter. inhibition, % at 38.7 µM. 290,000 tested, 9.2% active; in the data active = inhibition mostly above about 28%, no sharp cut-off; inactive = mostly below about 43%; also: 0% is about no effect
Cycloheximide cs = affects cycloheximide protein synthesis inhibition readout, counter-screen; 300,000 tested, 12% active; AID 2314; max response, %; cell reporter, cycloheximide protein synthesis inhibition counterscreen; in the data active = max response mostly above about 13%, no sharp cut-off; inactive = mostly below about 14%; also: read at 38.3 µM for the half of the compounds with a filed dose; 0% is about no effect
AmpC inh detg = inhibitors of E. coli AmpC beta-lactamase with detergent; P00811; AmpC hydrolysis of nitrocefin, absorbance 480 nm, 0.01% Triton; Potency, µM (series often up to 114 µM), inactives show at the top dose activity change, negative = inhibition, usual class: inhibitors; 370,000 tested, 0.041% active;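 also: potency is read from the fitted curve at half-maximal effect; 0% = no-compound wells and -100% = no-enzyme wells; nearly all actives have a fitted effect of over 25% in size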
Target sequence (P00811 whole entry, looked up): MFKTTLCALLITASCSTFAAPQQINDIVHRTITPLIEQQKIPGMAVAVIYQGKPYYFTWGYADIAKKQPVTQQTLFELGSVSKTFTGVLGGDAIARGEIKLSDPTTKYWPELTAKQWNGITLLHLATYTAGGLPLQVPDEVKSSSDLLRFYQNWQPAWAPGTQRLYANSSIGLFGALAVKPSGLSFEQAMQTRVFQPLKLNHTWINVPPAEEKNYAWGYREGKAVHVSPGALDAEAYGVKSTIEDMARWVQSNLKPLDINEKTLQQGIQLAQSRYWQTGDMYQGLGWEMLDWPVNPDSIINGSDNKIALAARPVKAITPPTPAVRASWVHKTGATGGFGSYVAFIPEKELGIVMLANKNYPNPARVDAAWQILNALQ
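AmpC (5.3 nM in the dispensed reagent) in 20 mM phosphate pH 7.0 with 0.01% (detergent screen) or 0.0001% Triton X-100 was preincubated with compounds for 15 min at room temperature. Nitrocefin was then added from an 800 uM solution, and hydrolysis was followed at 480 nm.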
SARS PLP yeast = inhibitors of SARS-CoV papain-like protease in yeast; 330,000 tested, 0.19% active; S. cerevisiae expressing SARS-CoV PLpro, growth rescue; Potency, µM (top dose mostly 32.9 µM), inactives show top-dose activity, positive = growth rescue, hits mostly activators; AID 485353; calls by dose curve; also: potency is read from the fitted curve at half-maximal effect; 0% is about no effect; nearly all actives have a fitted effect of over 55% in size
AmpC no deterg = inhibitors of E. coli AmpC beta-lactamase without detergent; P00811; AmpC nitrocefin hydrolysis, absorbance 480 nm, 0.0001% Triton; Potency, µM (doses to about 57.1 µM), inactives show top-dose activity change, negative = inhibition, actives largely listed as inhibitors; 330,000 tested, 0.52% active; AID 485341;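 also: potency is read from the fitted curve at half-maximal effect; plate controls were no compound for no effect and no enzyme for full effect; nearly all actives have a fitted effect of over 20% in size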
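20 mM phosphate pH 7.0 + 0.01% (detergent screen) or 0.0001% Triton X-100; 5.3 nM AmpC reagent; cpd preinc 15 min RT; nitrocefin (800 uM stock) to start; A480 q20 s × 4 min; Activity was normalised to no-enzyme and no-compound control wells.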
AMA1 RON2 block = inhibitors of Plasmodium falciparum AMA1-RON2 interaction | AlphaScreen AMA1-biotinylated RON2 peptide binding | Potency, µM (series often up to 58.2 µM), without a hit: at the highest dose activity change, negative = inhibition, actives largely listed as inhibitors | 360,000 tested, 0.2% active | AID 720542;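 also: potency is read from the fitted curve at half-maximal effect; 0% = vehicle wells and -100% = peptide control; nearly all actives have a fitted effect of over 45% in size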
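AMA1 (3D7) with his tag at 25 nM final met compounds first, then biotinylated RON2 peptide at 25 nM; detection used donor plus acceptor beads, 10 µg/mL apiece, read by AlphaScreen after 30 min at room temperature.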
* marks the source's active call; other numbers are inactive results; ? = inconclusive; . = not tested or not shown; [ ] = another dose, or the depositor's remark. Unless noted, calls follow the shape of the dose curve; as a rule, active = well fitted curve in the direction sought with a large enough effect; inconclusive = small, poorly fitted or top-dose-only effect, or another doubt; inactive = no such curve, though single readings can be large; an effect the other way counts as inactive or inconclusive.

SMILES | Shiga toxin inh | Cycloheximide cs | AmpC inh detg | SARS PLP yeast | AmpC no deterg | AMA1 RON2 block
CCOC(=O)COc1ccc2c(=O)c(-c3ccccc3)coc2c1 | -9 | -6 | -9% | -7% | -2% | 12%
Cc1ccc(CN2CCN(C3CSCCSC3)CC2CCO)cc1 (stereo not drawn) | -7 | -3 | 2% | 0% | 17% | -8%
Cc1ccc(C)c(NC(=O)CCCCCCCCCCC2COCCO2)c1 (stereo not drawn) | -14 | -8 | 1% | 11µM* | -45% | -7%
Cc1ccc(C2=N/C(=C\c3c(C)nn(-c4ccccc4)c3N3CCCC3)C(=O)O2)cc1 | -5 | -2 | -7% | -1% | -19% | 3%
Cc1ccc(C)c(NC(=O)c2cnccn2)c1 | . | -2 | ? | 4% | -14% | 2%
COc1ccc2cc(CCNC(=O)c3ccc4c(c3)OCO4)c(=O)[nH]c2c1 | -3 | -1 | ? | 1% | 2.8µM* | -2%
Cc1cc(/C(N)=N/OC(=O)Nc2ccccc2)no1 | 42* | 24* | -2% | 1% | -11% | -14%
CCOC(=O)C1=C(C)Nc2ccccc2N=C1NC(=O)C(c1ccccc1)c1ccccc1 | 15 | -3 | -4% | 0% | 28µM* | 22%
CCCn1c(N)c(NCCN2CCOCC2)c(=O)[nH]c1=O | 17 | -2 | -5% | 0% | -25% | 20%
Cc1ccc(C)c(NC(=S)NNC(=O)c2csc(C(C)C)c2)c1 | 28 | 18* | -1% | 10µM* | -12% | 93%
CC1CC(=O)N(CC(=O)Nc2ccc3c(c2)OCO3)c2ccccc2S1 (stereo not drawn) | -2 | -2 | ? | 4% | -8% | 2%
COc1ccc(C2C(=O)N(CCc3ccccc3)CC(=O)N2C2CCCC2)cc1 (stereo not drawn) | -19 | 1 | 0% | -3% | 66% | -2%
COc1ccccc1C1=NN(C(=S)Nc2ccccc2)C(c2ccco2)C1 (stereo not drawn) | 51* | 28* | -6% | -2% | -51% | 33%
O=C(NC1CCCCC1)C(c1cccs1)N(CCCN1CCOCC1)C(=O)c1ccc(-c2ccccc2)[nH]1 (stereo not drawn) | 56* | 19* | 2% | 0% | 246% | -30%
CC(=O)Nc1cccc(NC(=O)COc2ccc3c(c2)CCC3)c1 | . | . | -9% | -10% | 8% | 5%
Cc1ccc(S(=O)(=O)Nc2ccccc2CNc2ncc(Br)cc2Br)cc1 | 14 | -3 | -11% | -5% | -46% | 1%
O=C(O)c1ccc(NC(=S)NC(=O)c2ccc(-c3ccccc3)cc2)cc1 | 48 | 45* | -1% | 0% | -33% | 24%
Cc1ccc(-n2nc(C)c(/C=N/NC(=O)c3cccnc3)c2Cl)cc1 | 13 | -2 | 4% | -7% | -15% | -10%
CC(=O)c1c(C)[nH]c(C(=O)OCc2cccc(Cl)c2)c1C | 82* | 36* | 7% | -6% | -20% | ?
CC(=O)c1c(C)[nH]c(C(=O)Nc2cccc(C)n2)c1C | 59* | 30* | 3% | -2% | -19% | -16%
COc1ccc(N2CC(=O)N(c3ccccc3)C2=S)cc1 | 32 | 27* | -5% | 18% | -1% | 8%
COc1ccccc1CC(=O)NNS(=O)(=O)c1ccccc1[N+](=O)[O-] | -8 | -1 | 1% | 0% | 21% | 7%
CC1=NN(c2nc(-c3ccccc3)cs2)C(=O)C1 | 24 | 16* | -2% | 1% | -50% | 86%
O=C(Nc1ccc2c(c1)OCO2)N1CCN(c2ccccc2Cl)CC1 | 85* | 52* | 11% | -13% | -25% | 9%
CC(C)(Oc1ccc(Cl)cc1)C(=O)Nc1ccc2oc(-c3ccncc3)nc2c1 | -9 | -5 | ? | -1% | -16% | -10%
SMILES | Shiga toxin inh | Cycloheximide cs | AmpC inh detg | SARS PLP yeast | AmpC no deterg | AMA1 RON2 block
CCc1ccccc1NC(=O)c1noc(C(C)C)c1[N+](=O)[O-] | 21 | 5 | 1% | -4% | -15% | -13%
Cc1ccc(C2c3c(oc4ccc(Cl)cc4c3=O)C(=O)N2CCCN2CCOCC2)o1 (stereo not drawn) | 17 | 9.5* | ? | -21% | 57% | .
COc1ccc(S(=O)(=O)NNC(=O)c2cc3cc4ccccc4nc3s2)cc1 | 3 | 8 | -11% | 2% | -37% | 34%
CCOc1cc(-c2ccc(OC(=O)c3ccccc3Cl)c(OC)c2)cc(=O)c2c(C)oc(C)c12 | . | . | 1% | . | . | .
CCOC(=O)Nc1cccc(Cl)c1C | 7 | -4 | -9% | -1% | -14% | 25%
CCc1cc2ccccc2nc1SCC(=O)Nc1cc(OC)c(OC)cc1C(=O)O | 6 | -2 | 0% | 21% | 8.9µM* | 13%
CC(C)(C)c1ccc(NC(=O)COC(=O)c2ccc3ncsc3c2)cc1 | . | . | -4% | 2% | 0% | -3%[11.6 µM]
